eIF4E 4G PPI – eIF4E/eIF4G interaction inhibition in translation initiation. P63073+Q04637. TR-FRET eIF4E-eIF4GI(517-606) binding, 2 h. inhibition, % at 21.7 µM. hit rate 0.37% among 220,000. AID 782;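 also: 0% = full FRET control wells and 100% = background wells lacking eIF4GI fragment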
NCF1 inh – blocks human p47phox regulatory protein of NADPH oxidases; hit rate 0.53% among 220,000; p47phox/p22phox peptide binding, fluorescence polarization, 2 h; inhibition, % at 24.7 µM; P14598; AID 1274;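 also: 0% = p47phox with labelled peptide and 100% = labelled peptide alone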
14-3-3 Bad PPI – disrupts binding of bovine 14-3-3 zeta to phospho-Bad peptide. P63103. TR-FRET 14-3-3zeta/Dy647-pBad peptide displacement, 1 h. inhibition, % at 21.7 µM. hit rate 0.71% among 220,000;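 active = inhibition above about 70%, limit read from the data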;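 also: 0% = full 14-3-3 plus peptide FRET controls and 100% = background without 14-3-3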
Mcl1-Noxa inh – disrupts binding of human Mcl-1 to Noxa peptide | Q07820 | TR-FRET Mcl-1/Noxa peptide binding, 2 h | inhibition, % at 21.7 µM | hit rate 1.5% among 220,000 | AID 1022;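 active = compounds that cut the protein-peptide binding signal by more than 50% relative to plate controls in a single-dose test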;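 also: His-tagged Mcl-1 with rhodamine Noxa BH3 peptide and terbium anti-His antibody; 0% = Mcl-1 plus Noxa peptide wells and 100% = peptide-only wells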
Target sequence (Q07820 whole entry, looked up): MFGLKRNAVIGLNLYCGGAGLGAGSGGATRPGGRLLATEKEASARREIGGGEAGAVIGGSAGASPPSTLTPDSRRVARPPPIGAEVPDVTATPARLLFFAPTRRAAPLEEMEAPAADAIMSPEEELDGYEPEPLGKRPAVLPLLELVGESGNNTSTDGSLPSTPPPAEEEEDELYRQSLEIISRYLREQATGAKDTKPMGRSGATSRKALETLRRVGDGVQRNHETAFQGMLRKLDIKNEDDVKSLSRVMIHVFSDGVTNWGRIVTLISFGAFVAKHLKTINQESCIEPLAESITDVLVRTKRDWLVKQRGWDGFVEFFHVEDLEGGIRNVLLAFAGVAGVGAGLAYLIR
Mcl-1 Bim block – disrupts Bim peptide binding to human Mcl-1. inhibition, % at 10 µM. Q07820. hit rate 0.1% among 190,000. Bead-based flow cytometry, Bim peptide-Mcl-1 binding; in the data active = inhibition above about 40%;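 also: 0% = no compound tracer wells and 100% = peptide blocker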
Mcl1-Bid inh – Mcl-1/Bid interaction inhibition | hit rate 0.97% among 220,000 | Q07820 | TR-FRET Mcl-1/Bid-Dy647 peptide binding, 1536-well | AID 1021 | inhibition, % at 21.7 µM;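 active = compounds that cut the binding signal by more than half at the single screening dose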;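 also: His-tagged Mcl-1 with europium anti-His antibody binding Bid BH3 peptide; 0% = Mcl-1 plus peptide wells and 100% = peptide-only wells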
* marks the source's active call; other numbers are inactive results; x = not tested or not shown; [ ] = another dose, or the depositor's remark. Only some compounds are listed: those with a hit (about 3.4% of all), similar ones and a draw of the others.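 The calls were made as follows, unless noted: active = inhibition above about 30% (limit read from the data); inactive = the rest.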

SMILES	eIF4E 4G PPI	NCF1 inh	14-3-3 Bad PPI	Mcl1-Noxa inh	Mcl-1 Bim block	Mcl1-Bid inh
COc1ccc(-c2ccc(/C=C3/C(=N)N4C=CSC4=NC3=O)o2)c([N+](=O)[O-])c1	10	2	73*[fluorescence artefact?]	83*	0	75*
O=C(N/N=C/c1ccncc1)c1cccc(S(=O)(=O)Nc2ccc(Cl)cc2)c1	92*	17	40	3	x	79*
O=c1oc2ccccc2c(Nc2cc3ccccc3cc2O)c1[N+](=O)[O-]	1	1	-12	53*	-5	-23
NC(=O)[C@@H]1CCCN1Cc1nc(-c2cccs2)no1	1	-4	-2	54*	-3	-46
CC(C)(C)OC(=O)NCCCC[C@H](NC(=O)c1nc[nH]c1C(=O)NC(c1ccccc1)c1ccccc1)C(=O)OC(C)(C)C	1	x	-21	-71	0	-20
C(=N\n1cnnc1)/c1ccc(N2CCOCC2)s1	3	43*	-4	-4	-4	-55
CC(C)(C)c1cc(C(=O)NCc2cc(F)cc3c2OCOC3)n(Cc2ccccc2)n1	-3	-1	-6	7	x	2
COc1ccc(N/C(=N\c2nc(C)cc(C)n2)NC(C)=O)cc1OC	-18	1	-8	24	-2	8
Cc1ccc(S(=O)(=O)N(C)c2ccc3sc(C)nc3c2)cc1	-2	-25	-8	-6	-5	-23
Nc1csnc1C(=O)O	10	-8	78*	20	-1	-22
C[C@@H]1CN(Cc2cn(C)nc2-c2cccc(Cl)c2)C[C@H](C)O1	1	-9	-13	-2	-4	-42
O=C(NCC1CCCO1)c1cc(-c2ccco2)nc2ccccc12 (stereo not given)	12	-1	-1	42	2	-53
O=C(COC(=O)Cc1cccc(C(F)(F)F)c1)NCC1CCCO1 (stereo not given)	5	65*	12	-3	1	-30
COc1ccc([N+](=O)[O-])cc1NC(=O)c1cccs1	0	4	-3	18	0	-7
C=C(C)C(=O)Nc1ccc2c(c1)OCCOCCOCCO2	5	21	44	52*	x	-34
Cc1ccc(NC(=O)COc2ccc(/C=N/NC(=O)CSCc3ccccc3)cc2)cc1	13	-17	2	23	1	-5
COc1ccc2nc(NC(=O)/C=C/c3ccc4c(c3)OCO4)sc2c1	13	4	49	0	1	51*
COc1nc(Nc2nc3ccccc3c(=O)[nH]2)nc2ccc(C)cc12	-37	31*	48	-128	x	-121
Cc1ccc2nc(/C(C#N)=C/c3ccc(-c4cccc([N+](=O)[O-])c4)o3)[nH]c2c1	29	3	39	80*	0	36
CCOc1cc(/C=C2\C(=O)N(c3nc(-c4ccc(Br)cc4)cs3)N=C2c2ccccc2)ccc1O	-4	-44	10	94*	-3	81*
O=C(Nc1cccc(Cl)c1)Nc1nnc(CC2=CCCCC2)s1	0	-11	2	13	-2	-40
O=C(NC1CCCCC1)C1CCN(c2cnccn2)CC1	40*	3	-11	-5	-3	-14
COc1ccc(OC)c(Nc2nc(-c3cccc([N+](=O)[O-])c3)nc3ccccc23)c1	-27	7	13	38	0	70*
CC(NC(=O)c1ccc(Cn2cc([N+](=O)[O-])cn2)o1)c1ccccc1 (stereo not given)	36*[fluorescence artefact?]	1	5	-12	3	-4
CCC(C(=O)O)N1C(=O)C2CCCCC2C1=O (stereo not given)	1	-2	-4	21	x	-49
SMILES	eIF4E 4G PPI	NCF1 inh	14-3-3 Bad PPI	Mcl1-Noxa inh	Mcl-1 Bim block	Mcl1-Bid inh
O=C(/C=C/c1ccco1)OCC1CCCN2CCCCC12 (stereo not given)	3	-4	3	12	2	-29
O=C1/C(=C/c2ccc(O)c([N+](=O)[O-])c2)SC(=S)N1Cc1ccccc1	19	-13	-1	56*	-2	13
Cc1ccc(NC(=O)C2CCN(c3cnccn3)CC2)cc1C	2	3	-13	0	0	-38
N#Cc1nc(COc2ccc(F)cc2)oc1N1CCC(Cc2ccccc2)CC1	3	50*	10	9	-1	-32
CCc1ccc(-c2csc3ncn(CC(=O)NCc4ccco4)c(=O)c23)cc1	-4	-31	-1	20	x	-73
Cc1cc(N2CCCC2)nc2ccc(NC(=S)NCCCN3CCC(C)CC3)cc12	-2	24	-11	18	-3	-51
Oc1ccc(Br)cc1-c1cc(-c2ccc(Cl)cc2)n[nH]1	-1	-58	1	82*	-2	10

Screening results from PubChem.
